The panel holds about 83,000 compounds, 20% with a hit somewhere; the sample as a whole holds those more often.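 Negative percent growth values reflect cell death: -40 means 40% of the cells present at the start died, and -100 means all died.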 Activity calls are given as the source filed them. The calls were made as follows: active = growth percent below 10; inactive = the rest.
Legend:
Assay in all cases: NCI-60 one-dose screen, 48 h (100 = growth as untreated, 0 = no growth, -100 = all killed)
[1] = tested on: HT29 colon; details: 10 µM unless noted
[2] = tested on: SNB-75 CNS; details: 10 µM unless noted
[3] = tested on: SNB-19 CNS; details: 10 µM unless noted
[4] = tested on: U251 CNS; details: 10 µM unless noted
[5] = tested on: PC-3 prostate; details: 10 µM unless noted
[6] = tested on: SK-MEL-5 melanoma; details: 10 µM unless noted
[7] = tested on: UACC-62 melanoma; details: 10 µM unless noted
[8] = tested on: LOX IMVI melanoma; details: 10 µM unless noted
[9] = tested on: SK-MEL-28 melanoma; details: 10 µM
[10] = tested on: SK-MEL-2 melanoma; details: 10 µM unless noted
[11] = tested on: SN12C renal; details: 10 µM unless noted
[12] = tested on: UO-31 renal; details: 10 µM unless noted
[13] = tested on: TK-10 renal; details: 10 µM unless noted
[14] = tested on: ACHN renal; details: 10 µM unless noted
[15] = tested on: CAKI-1 renal; details: 10 µM unless noted
[16] = tested on: A498 renal; details: 10 µM unless noted
[17] = tested on: CCRF-CEM leukemia; details: 10 µM unless noted
[18] = tested on: MOLT-4 leukemia; details: 10 µM unless noted
[19] = tested on: SR leukemia; details: 10 µM unless noted

Measured: growth

COc1ccc(-c2cn3c(C(=O)Nc4ccccc4Cl)c(-c4ccccc4)c4c3n2CCCC4)cc1
inactive: [1] 26% | [2] 108% | [3] 96.6% | [4] 77.4% | [5] 72.8% | [6] 84% | [7] 93.2% | [8] 66.1% | [9] 91.6% | [10] 104% | [11] 82.7% | [12] 62.8% | [13] 72.2% | [14] 80.9% | [15] 81.6% | [16] 74.9% | [17] 66% | [18] 69.8% | [19] 62.8%

O=C1c2ccc3c4c(ccc(c24)C(=O)N1CCCCO)C(=O)N(CCCCO)C3=O
inactive: [1] 10.9% | [2] 54.2% | [3] 91.4% | [4] 72.3% | [5] 63% | [6] 78.4% | [7] 79.6% | [8] 59.9% | [9] 15.6% | [10] 58.1% | [11] 72% | [12] 24.4% | [13] 22.5% | [14] 43.9% | [15] 35.4% | [16] 56.2% | [18] 22.5%
active: [17] 6.38% | [19] 5.37%

Oc1c(C(Nc2ccccn2)c2cccc(Oc3ccccc3)c2)ccc2cccnc12 (stereo not given)
active: [1] -93.5% | [2] -99.1% | [3] -80.7% | [4] -89.2% | [5] -90.3% | [6] -68.1% | [7] -86.6% | [8] -86.5% | [9] -97.2% | [10] -82.9% | [11] -89.4% | [12] -90.4% | [13] -90.9% | [14] -88.8% | [15] -90.3% | [16] -61% | [17] -59% | [18] -70.1% | [19] -49.7%

O=C(Cc1ccccc1)NC(c1ccc(Cl)cc1)c1c(O)ccc2ccccc12 (stereo not given)
active: [4] 1.3% | [5] 3.12% | [6] -49.5% | [7] 5.84% | [10] -3.92% | [12] -7.48% | [15] 4.37% | [18] 9.11% | [19] 4.83%
inactive: [1] 12.8% | [2] 40% | [3] 20.8% | [8] 10.4% | [9] 36.6% | [11] 14.9% | [13] 17.1% | [14] 10.1% | [16] 32.8% | [17] 13.4%

O=S(=O)(c1ccc(NC(=S)NC23CC4CC(CC(C4)C2)C3)cc1)N1CCCCC1
inactive: [1] 94.1% | [2] 93.3% | [3] 99.9% | [4] 85.2% | [6] 87.7% | [7] 80.8% | [8] 96.9% | [9] 95% | [10] 106% | [11] 96.5% | [12] 61.6% | [13] 111% | [14] 93.6% | [15] 61.8% | [16] 78.8% | [17] 13.9%
active: [5] 8.79% | [18] -14.7% | [19] -21.9%

Cc1ccc(S(=O)(=O)c2c(COC(=O)c3cccc(C)c3)c(-c3ccccc3)nn2C)cc1
active: [1] -44.5% | [4] -32.4% | [8] -22.8% | [9] -68.4% | [17] -7.63% | [18] -11.2% | [19] 1.41%
inactive: [2] 107% | [3] 24.6% | [5] 48.5% | [6] 77.6% | [7] 88.7% | [10] 27.2% | [11] 89.1% | [12] 103% | [13] 113% | [14] 91% | [15] 107% | [16] 123%

CC1CCCCN1CCCNC(=O)c1ccc2c(c1)sc1nc(-c3ccc(F)cc3)cn12 (stereo not given)
inactive: [1] 92.8% | [2] 83.5% | [3] 104% | [4] 99.1% | [5] 83.8% | [6] 99.3% | [7] 100% | [8] 93.1% | [9] 104% | [10] 103% | [11] 99.6% | [12] 77% | [13] 90.4% | [14] 101% | [15] 97.4% | [16] 83.7% | [17] 82.8% | [18] 85.7% | [19] 78.1%

CN(C)CCNc1cc(-c2ccccc2)nc2ccccc12
inactive: [3] 54.2% | [16] 52.4%
active: [1] -42.2% | [2] -69.3% | [4] -69% | [5] -38.5% | [6] -74.3% | [7] -75.9% | [8] -84% | [9] -90.7% | [10] -45.2% | [11] -88.5% | [12] -94.2% | [13] -68% | [14] -27.5% | [15] -36.1% | [17] -9.11% | [18] 0.855% | [19] -23.1%

CCOc1ccc2nc(C)cc(Nc3ccc(Br)cc3)c2c1
inactive: [1] 77.8% | [2] 89.7% | [3] 101% | [4] 98.1% | [5] 86.7% | [6] 97.1% | [7] 103% | [8] 106% | [9] 108% | [10] 109% | [11] 98.5% | [12] 92.1% | [13] 119% | [14] 99.6% | [15] 97% | [16] 79.1% | [17] 90.3% | [18] 88.6% | [19] 86.4%

CC(=O)c1ccc(Cc2ccc(C(C)=O)s2)s1
inactive: [1] 103% | [2] 96.9% | [3] 98.8% | [4] 98% | [5] 93.8% | [6] 100% | [7] 96.4% | [8] 93.7% | [9] 112% | [10] 98.9% | [11] 98% | [12] 88.2% | [13] 94.9% | [14] 100% | [15] 96.4% | [17] 95.5% | [18] 83.2% | [19] 89.4%
active: [16] -68.7%

CCOC(=O)C1=C(C)N=c2s/c(=C\c3ccccc3O)c(=O)n2C1c1ccc(OC)c2ccccc12 (stereo not given)
active: [1] -52.2% | [2] -44.2% | [4] -68.6% | [6] -98.1% | [7] -85.4% | [8] -85.6% | [9] -96.2% | [10] -75.5% | [12] -18.3% | [15] -11.4% | [17] 2.51% | [18] -9.58% | [19] -18.4%
inactive: [3] 58.1% | [5] 22.9% | [11] 47.3% | [13] 10.8% | [14] 33.5% | [16] 17.6%

CCOc1cc2c(cc1OCC)C(c1cc(C)c(O)c(C)c1)NCC2 (stereo not given)
inactive: [1] 98% | [2] 95.3% | [3] 101% | [4] 94% | [5] 82% | [6] 99.9% | [7] 91.3% | [8] 99.6% | [9] 107% | [10] 98.3% | [11] 95.7% | [12] 73.4% | [13] 107% | [14] 94.2% | [15] 85.2% | [16] 88.1% | [17] 89.6% | [18] 96.3% | [19] 80.7%

COc1ccc(Nc2cc(C)nc(NCc3ccccc3)n2)cc1
inactive: [1] 11% | [2] 49% | [3] 57.1% | [4] 15.8% | [5] 28.1% | [6] 61.9% | [7] 69.3% | [9] 63.9% | [10] 31.1% | [11] 38.2% | [12] 42% | [13] 37.9% | [14] 36.3% | [15] 30.8% | [16] 81%
active: [8] -57.5% | [17] -3.8% | [18] 3.02% | [19] 0.982%

CCOC(=O)c1ccc2[nH]c(-c3ccccc3)cc(=O)c2c1
inactive: [1] 103% | [2] 72.3% | [3] 94.9% | [4] 97.2% | [5] 89.1% | [6] 103% | [7] 101% | [8] 98.2% | [9] 109% | [10] 105% | [11] 98.2% | [12] 97.1% | [13] 112% | [14] 97.5% | [15] 98.5% | [16] 94.4% | [17] 89.7% | [18] 94% | [19] 96%

CCOC(=O)C1(Cc2ccccc2)CCN(Cc2cccc(OC)c2O)CC1
active: [4] 3.94% | [6] -33.4% | [7] -7.92% | [8] 5.51% | [10] 9.33% | [12] -11.8% | [15] -11.3% | [17] 9.78% | [18] 9.72% | [19] 7.58%
inactive: [1] 22.2% | [2] 37.7% | [3] 14.9% | [5] 25% | [9] 38% | [11] 10.7% | [13] 36.7% | [14] 10.8% | [16] 21.2%

— PubChem BioAssay (NCI)
